Only some compounds are listed: those with a hit (about 3.6% of all), similar ones and a draw of the others.
mTORC1 inh: mTORC1 pathway inhibition measured by phospho-rpS6; AID 493208; Potency, µM (titrated, usually from 38.3 µM), without a hit: at the highest dose activity change, negative = inhibition, hits mostly inhibitors; actives 0.78% (n = 44,000); Tsc2-/- p53-/- MEF, phospho-rpS6 immunofluorescence/PI, 24 h;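 also: plate controls were DMSO for no effect and rapamycin for full effect; nearly all actives have a fitted effect of over 50% in size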
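Read-out: phospho-S6 Alexa-488 intensity over PI intensity per well, scored as % active cells using thresholds from rapamycin (7.5 nM) and DMSO controls. Tsc2-/-, p53-/- MEFs exposed to compound for 24 h; PI cell count recorded as viability.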
GALC G270D act: enhancers of human galactocerebrosidase G270D mutant activity in cells; P54803; 145M-Twi-hGALC-G270D cells (Twitcher mouse brain line with human GALC G270D), HMU-beta-Gal fluorescence, 48 h; Potency, µM (series often up to 57.5 µM), hits mostly activators; actives 0.1% (n = 45,000); also: 0% is about no effect; nearly all actives have a fitted effect of over 65% in size
Target sequence (P54803 whole entry G286D): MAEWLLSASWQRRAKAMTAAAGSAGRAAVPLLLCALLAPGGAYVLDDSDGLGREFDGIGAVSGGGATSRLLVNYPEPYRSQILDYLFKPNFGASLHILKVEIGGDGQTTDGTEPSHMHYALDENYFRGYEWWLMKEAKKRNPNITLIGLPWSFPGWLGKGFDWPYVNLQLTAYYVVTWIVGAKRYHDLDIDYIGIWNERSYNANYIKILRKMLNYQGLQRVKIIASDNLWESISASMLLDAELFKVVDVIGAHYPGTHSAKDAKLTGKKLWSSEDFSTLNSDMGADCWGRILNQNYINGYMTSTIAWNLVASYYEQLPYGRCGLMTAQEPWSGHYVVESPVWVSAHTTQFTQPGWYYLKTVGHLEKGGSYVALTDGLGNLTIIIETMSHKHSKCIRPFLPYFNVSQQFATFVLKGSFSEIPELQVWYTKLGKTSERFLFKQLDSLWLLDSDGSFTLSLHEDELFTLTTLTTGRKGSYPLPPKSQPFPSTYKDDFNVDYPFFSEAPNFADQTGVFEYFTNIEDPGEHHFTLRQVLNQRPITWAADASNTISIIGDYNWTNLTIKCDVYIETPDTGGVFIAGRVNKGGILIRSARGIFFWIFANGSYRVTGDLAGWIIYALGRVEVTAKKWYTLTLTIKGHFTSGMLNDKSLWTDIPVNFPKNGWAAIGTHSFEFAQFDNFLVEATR
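Brain-derived Twitcher mouse 145M-Twi cells stably expressing human GALC-G270D or wild-type GALC, treated live, then residual GALC activity read by fluorescence of HMU-b-Gal substrate (0.1 mM final) in citrate-phosphate buffer pH 5.2 with sodium taurocholate. Signal increase indicates enhancement.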
PMP22 txn prim: modulates PMP22 transcription in S16 Schwann cells; actives 2% (n = 43,000); S16 Pmp22-F2sN Schwann cells, FLuc/NLuc coincidence luminescence, 24 h; Potency, µM (series often up to 57.5 µM), inactives show at the top dose activity change, negative = inhibition, actives largely listed as inhibitors; active = clear falling dose curves in both reporters; inconclusive = both reporters move, but less clearly or upward; inactive = either reporter flat; the % is the NLuc reporter signal; also: % is scaled to controls: 0 for no effect and ±100 for the full control effect
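Luminescent read-out of sequential FLuc and NLuc signals from a reporter embedded in the Pmp22 3' UTR of S16 Schwann cells, taken after 24 h compound exposure at 37C; compounds reducing both signals score as inhibitors of expression.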
S16 viability: S16 Schwann cell cytotoxicity; S16 Pmp22-F2sN Schwann cells (luciferase reporters placed in the Pmp22 gene) viability, CellTiter-Glo, 24 h; Potency, µM (doses to about 57.5 µM), for inactives: at the top dose activity change, negative = cytotoxicity, hits mostly cytotoxic; actives 0.48% (n = 43,000); also: % is scaled to controls: 0 for no effect and ±100 for the full control effect; nearly all actives have a fitted effect of over 65% in size
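CellTiter-Glo counter-screen, qHTS, 1536-well. Cells: S16(c9) Pmp22-F2sN, 500-1,000/well in DMEM + 10% FBS. Cpd 23 nL pin transfer, 24 h, 37C/5% CO2. Read: luminescence, CCD imager.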
OvCa metastasis: blocks SKOV3ip1 adhesion and invasion in omental model. actives 0.1% (n = 46,000). SKOV3ip1-GFP adhesion/invasion on 3D omental model, fluorescence. Potency, µM (top dose mostly 45.8 µM), without a hit: at the top dose activity change, negative = inhibition, usual class: inhibitors;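 also: plate controls were DMSO wells for no effect and tomatine positive control wells for full effect; nearly all actives have a fitted effect of over 65% in size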
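Adhesion/invasion was scored as fixed GFP-labeled SKOV3ip1 cell counts (488/509 nm), normalized to DMSO and tomatine controls. Cancer cells in serum-free medium, with four compound doses (0.36-46 umol/L), sat 2 hr at RT then 16 hr at 37 C on a 48 hr fibroblast/mesothelial/ECM culture.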
NTMT1 inhibitor: NTMT1 methyltransferase inhibition | NTMT1 MTase-Glo SAH luminescence, purified enzyme | Q9BV86 | actives 2.5% (n = 59,000) | Potency, µM (series often up to 114 µM), for the others: at the highest dose activity change, negative = inhibition, most hits filed as inhibitors;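 also: plate controls were DMSO vehicle for no effect and no enzyme for full effect; nearly all actives have a fitted effect of over 65% in size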
An asterisk follows results filed as active; i = inactive; ? = inconclusive; / = no result given; ! = not active in a repeat; [ ] = dose if it differs, or a comment. Unless noted, calls follow the shape of the dose curve; as a rule, active = well fitted curve in the direction sought with a large enough effect; inconclusive = small, poorly fitted or top-dose-only effect, or another doubt; inactive = no such curve, though single readings can be large; an effect the other way counts as inactive or inconclusive. Potency is read from the fitted curve at half-maximal effect.

SMILES	mTORC1 inh	GALC G270D act	PMP22 txn prim	S16 viability	OvCa metastasis	NTMT1 inhibitor
C=C(C(=O)O)[C@@H]1CC=C(CCC(C)=O)[C@@H](C)CC1	/	/	/	/	/	1%[57.5 µM]
Fc1cc(Nc2nc(-c3ccncc3)nc3ccccc23)ccc1-c1ccncc1	/	/	/	/	/	-1%
CCSc1ncc(Cl)c(C(=O)Nc2ccc(S(=O)(=O)N(C)c3ccccc3)cc2)n1	-3%	i	?	-23%	i	-3%
CCOc1ccc(NC(=O)CSc2oc(-c3ccc(C)cc3)nc2S(=O)(=O)c2ccc(C)cc2)cc1	0%	i	?	22µM*	-1%	?
CCCCN(CCCC)CCCNC(=O)c1ccc2nc(N3CCCCC3)sc2c1	0%	i	8%	11%	-1%	-4%
CCOC(=O)c1c(C)[nH]c(CCC(=O)NCCCN2CCN(c3ccc(F)cc3)CC2)c1C	10%	i	?	-6%	0%	-1%
COc1ccc(CNC(=O)c2cn(-c3cccc(OC)c3)c(=O)c3ccccc23)cc1	5%	i	1%	10%	0%	0%
CCCC1=Nc2cc(C(=O)NCCc3ccc(OCC)cc3)ccc2Sc2ccccc21	-23%	i	?	-21%	i	10%
CCS(=O)(=O)c1oc(-c2ccc(F)cc2)nc1S(=O)(=O)c1ccc(Br)cc1	2.6µM*	i	3µM*	2.8µM*	?	12%
CC(C)c1ccccc1-c1nc(NCc2ccc(-c3cccnc3)cc2)c2[nH]cnc2n1	/	/	/	/	/	11%
CC(C)(C)c1cnc(CSc2cnc(NC(=O)C3CCNCC3)s2)o1	/	/	/	/	12%	50µM*!
Cc1ccccc1CNC(=O)C1CCN(c2nnc(C)c3c(C)n(-c4ccccc4)nc23)CC1	-1%	i	?	-3%	8%	-6%
O=C(CC1(O)C(=O)N(CCc2ccccc2)c2ccc(Br)cc21)c1ccccc1O (stereo not given)	18µM*	i	?	?	-8%	13%
Cc1noc2ncnc(N3CCN(c4cccc(C(F)(F)F)c4)CC3)c12	-1%	i	?	?	i	8%
COc1ccc2c3n(c(=NC(=O)c4cccnc4)nc2c1OC)CCN3	/	/	/	/	-8%	13%[12.6 µM]
Cc1cccc(OCc2ccc(-c3nc(C#N)c(NCCN(C)C)o3)o2)c1	5.2µM*	i	?	?	-16%	4%
CC1CCC2(OC1)OC1CC3C4CC=C5CC(O)CC(O[C@@H]6OC[C@@H](O)[C@H](O)[C@H]6O)C5(C)C4CCC3(C)C1(O)C2C (stereo not given in full)	/	/	/	/	/	-5%[12.6 µM]
CCN(CC)CCn1c(=N)n(CC(O)COc2ccccc2C)c2ccccc21 (stereo not given)	12µM*	i	?	28µM*	?	?
CCCN1C(=O)C(O)(CC(=O)c2ccc(C(C)C)cc2)c2ccccc21 (stereo not given)	13µM*	i	-15%	?	-8%	4%
CCCCN(C)CC(O)Cn1cc(/C=C/C(=O)c2ccc(OC)c(OC)c2)c2ccccc21 (stereo not given)	?	32µM*	?	-24%	-22%	?
COc1cccc(C(=O)CC2(O)C(=O)N(Cc3ccccc3)c3ccccc32)c1 (stereo not given)	15µM*	i	?	?	-20%	0%
O=c1[nH]nc(Sc2ncc([N+](=O)[O-])s2)n1-c1ccc2c(c1)OCCO2	/	/	/	/	15µM*	4.3µM*!
CC(=O)C1=C(c2ccc(Cl)c(Cl)c2)N(C(C)=O)n2cnnc2S1	15µM*	i	?	?	?	56µM*
Brc1ccccc1-c1nc(NCc2ccc(-c3cccnc3)cc2)c2ccccc2n1	/	/	/	/	/	16%
NCCS	/	i	/	/	/	32µM*
SMILES	mTORC1 inh	GALC G270D act	PMP22 txn prim	S16 viability	OvCa metastasis	NTMT1 inhibitor
O=C1c2c(O)ccc(O)c2C(=O)c2c(NCCNCCO)ccc(NCCNCCO)c21	/	i	/	/	?	28µM*!
Cc1ccc(C(C)C)cc2c(C)ccc1-2	/	i	/	/	/	24%[57.5 µM]
COc1cc(OC)cc(-c2nc3nc(C)c(CCC(=O)Nc4cc(F)ccc4F)c(C)n3n2)c1	-2%	i	?	0%	i	-29%
O=C(CSc1nc(-c2ccc(F)cc2)nc2c1Cc1ccccc1O2)Nc1cccc(C(=O)O)c1	?	i	1%	6%	i	6.3µM*
CCOCc1cc(CN2CCN(c3ccccc3OC)CC2)c(O)c2ncccc12	?	i	?	3.2µM*	i	0%
O=C(O)c1ccccc1-c1noc(-c2ccccc2F)n1	/	/	/	/	/	2%
O=C(O)CC/C=C\C[C@H]1CO[C@@H](c2ccccc2Cl)O[C@H]1c1ccccc1O	/	/	/	/	/	9%[57.5 µM]
Cc1cc([C@@H](C)Nc2ccccc2C(=O)O)c2nc(N3CCOCC3)cc(=O)n2c1	/	/	/	/	-13%[92.2 µM]	8%
COc1ccc2[nH]c(C(=O)N3CCC(CC(C)(C)O)CC3)cc2c1	/	/	/	/	/	20%
Cc1cc(C)c(Nc2nn3c(=O)c4cc5c(cc4nc3s2)OCO5)c(C)c1	4%	i	9%	2%	2%	45µM*
COc1ccc(/C=C\c2cc(OC)c(OC)c(OC)c2)cc1O	/	/	/	/	/	-17%
N[C@@H](Cc1ccc(O)c(O)c1)C(=O)O	/	/	/	/	0%	-20%
CC(C)c1ccc(=O)n(CC(=O)NCCc2ccccc2)n1	/	/	/	/	/	19%
CCS(=O)(=O)c1ncc(Cl)c(C(=O)N(Cc2ccccc2)Cc2ccco2)n1	3.3µM*	i	3.2µM*	3.5µM*	i	-2%
O=C(C=Cc1ccc(CN(CCO)CCc2c[nH]c3ccccc23)cc1)NO	/	/	/	/	-2%	6%[57.5 µM]
C=CC(C)(C)c1[nH]c2cc3c(cc2c1CC1NC(=O)C2=CCCN2C1=O)C=CC(C)(C)O3 (stereo not given)	/	/	/	/	/	2%[29.8 µM]
CC1C2=CC(=O)OC2(O)CC2C1C(OC(=O)c1ccccc1)C(OC(=O)c1ccccc1)C1(O)C2(C)CCC(O)C1(C)C(=O)O (stereo not given)	/	/	/	/	/	-24%[12.6 µM]
COC(=O)Cc1c(C)c2ccc3c(c2oc1=O)CN(Cc1ccc(Cl)cc1)CO3	-3%	25µM*	-8%	-1%	0%	6%
CC1=C(C(=O)Nc2ccon2)C(c2ccccc2Br)N=C(Nc2nc3ccccc3o2)N1 (stereo not given)	/	/	/	/	/	-2%
